Measurements from PubChem BioAssay (Tox21).
Records with an inconclusive call do not appear. Active and inactive are the calls of the source. Calls come from the whole dose curve; as a rule, active = well fitted activation curve with a large enough effect in the repeat runs; inconclusive = weak or mixed curves; inactive = no such curve, though single readings can be large or run the other way.

target: Nuclear receptor subfamily 1 group I member 3 (Homo sapiens) (UniProt Q14994); experiment: qHTS assay to identify small molecule agonists of the constitutive androstane receptor (CAR) signaling pathway (AID 1224839); settings: HepG2 hCAR CYP2B6-luciferase, agonist mode, 24 h; series mostly up to 92.4 µM; activation: at the top concentration; note: nearly all actives have a fitted effect of over 15% in size;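 for activation: HepG2 cells stably carrying human CAR and a CYP2B6 luciferase reporter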
Description: National Center for Advancing Translational Sciences [NCATS] NIH Chemical Genomics Center [NCGC] U.S. Environmental Protection Agency [EPA] National Institutes of Environmental Health Sciences [NIEHS] National Toxicology Program [NTP] Assay overview: The constitutive androstane receptor (CAR) is a nuclear receptor which regulates multiple drug metabolizing enzymes (DMEs) and transporters. Activating CAR will generally increase the transcription and subsequent translation of CYP2B6 and CYP3A4. These two DMEs represent about 50% of the drug metabolizing potential in the body. […] Recently, there have also been studies performed indicating CARs role in energy metabolism and cancer therapy. Therefore, inducing CARs activity could have a potential effect on diabetes and cancer. Identifying environmental toxins and compounds which modulate CAR, through the use of the Tox21 10K compound collection, will be an important step in determining the toxicity and potential therapeutic effects these factors will have on the human body.
Assay Protocol Summary: A double-stable (hCAR and CYP2B6-2.2kb) transfected cell line, derived from human hepatoma (HepG2) cells, was utilized for the duration of the quantitative high-throughput screens. The HepG2-CYP2B6-hCAR cells suspended in DMEM culture medium supplemented with 10% FBS, 5 ug/mL blasticidin, 0.5 mg/mL geneticin, 100 U/mL penicillin and 100 ug/mL streptomycin were dispensed at 2500 cells/4 uL/well in 1536-well white solid bottom plates using a Multidrop Combi. After the assay plates were incubated at 37 C/5% CO2 for 4 hrs, 23 nL of compounds at 15 concentrations (from 5-48 columns) or positive control (from 1 to 4 columns) were transferred to the assay plates using a Pintool station. One uL of PK11195, was added using a Flying Reagent Dispenser to generate a final concentration of 0.75 uM PK11195 inside each well. After a 24 hr incubation period at 37 C/5% CO2, four uL of ONE-Glo reagent was added into the assay plates using a Flying Reagent Dispenser. After a 30 min incubation period at room temperature, the luminescence intensity in the assay plates was measured using a ViewLux plate reader.
% is set by controls: 0 for no effect and ±100 for the full control effect; potency is the fitted concentration of half-maximal effect.

Sequence of Nuclear receptor subfamily 1 group I member 3 (Homo sapiens) (Q14994 whole entry, looked up): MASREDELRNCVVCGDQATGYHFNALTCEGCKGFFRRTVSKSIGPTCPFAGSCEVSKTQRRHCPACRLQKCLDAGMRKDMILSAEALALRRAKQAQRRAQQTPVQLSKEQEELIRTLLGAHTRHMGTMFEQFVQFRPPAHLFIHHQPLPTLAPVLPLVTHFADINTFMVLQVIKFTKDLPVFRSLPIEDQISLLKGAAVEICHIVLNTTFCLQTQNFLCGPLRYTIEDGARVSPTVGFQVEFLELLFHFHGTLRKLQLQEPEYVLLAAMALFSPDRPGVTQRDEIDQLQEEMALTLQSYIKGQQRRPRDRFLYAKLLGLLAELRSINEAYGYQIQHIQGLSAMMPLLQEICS

| Compound | activation | Potency |
| --- | --- | --- |
| O=c1[nH]c(=O)n([C@H]2C[C@H](O)[C@@H](CO)O2)cc1C(F)(F)F | -1.35% [at 42.5 µM] (inactive) | – |
| CCOC(=O)c1cc(=O)c2c(OCC(COc3cccc4oc(C(=O)OCC)cc(=O)c34)OC(=O)[C@@H](N)CCCCN)cccc2o1 | -0.751% [at 42.5 µM] (inactive) | – |
| CCN(CC)C(=O)N(CC)CC | 0.983% (inactive) | – |
| CCN1CC(CCN2CCOCC2)C(c2ccccc2)(c2ccccc2)C1=O (stereo not given) | -0.693% [at 42.5 µM] (inactive) | – |
| C[C@]12C(=O)OC(=O)[C@H]1[C@H]1C=C[C@@H]2C1 | -0.406% (inactive) | – |
| O=S(=O)(O)C(F)(F)F | -5.55% (inactive) | – |
| CN1C(=O)CC(c2ccccc2)C1=O (stereo not given) | -0.201% [at 42.5 µM] (inactive) | – |
| CC(C)(CO)[C@@H](O)C(=O)NCCC(=O)O | 0.184% (inactive) | – |
| CNCCC(Oc1ccccc1OC)c1ccccc1 (stereo not given) | -1.84% [at 42.5 µM] (inactive) | – |
| CC1(C)S[C@@H]2[C@H](NC(=O)C(C(=O)O)c3ccccc3)C(=O)N2[C@H]1C(=O)O (stereo not given in full) | 0.38% [at 42.5 µM] (inactive) | – |
| O=C(CCCl)NCc1ccccc1 | -1.42% [at 42.5 µM] (inactive) | – |
| CCN(CC)CCNC(=O)COc1ccc(Cl)cc1 | -0.577% [at 42.5 µM] (inactive) | – |
| O=C(O)C(=O)Cc1c[nH]c2ccccc12 | – | 30.6 µM (active) |
| CCc1cc(Cl)c(OC)c(C(=O)NC[C@@H]2CCCN2CC)c1O | 1.14% [at 42.5 µM] (inactive) | – |
| C[C@@H]1CN(c2c(F)c(F)c3c(=O)c(C(=O)O)cn(C4CC4)c3c2F)C[C@H](C)N1 | 0.519% [at 19 µM] (inactive) | – |
| OCCN(CCO)CCN(CCO)CCO | 0.0707% (inactive) | – |
| Cc1ccc([N+](=O)[O-])c(N)c1 | 6.98% (inactive) | – |
| COC(=O)N[C@H](C(=O)N[C@@H](Cc1ccccc1)[C@@H](O)CN(Cc1ccc(-c2ccccn2)cc1)NC(=O)[C@@H](NC(=O)OC)C(C)(C)C)C(C)(C)C | -10.4% [at 42.5 µM] (inactive) | – |
| CC(C)OC(C)C | -2.22% (inactive) | – |
| FC(F)(F)c1ccccc1 | 0.362% (inactive) | – |

| Compound | activation | Potency |
| --- | --- | --- |
| CCCN(CCC)C(=O)C(CCC(=O)O)NC(=O)c1ccccc1 (stereo not given) | -2.29% [at 42.5 µM] (inactive) | – |
| CC/C=C\CCOC(=O)CCCCC | -0.114% (inactive) | – |
| CCCCCCCCOC(=O)CCCCCCCCC(=O)OCCCCCCCC | 6.53% (inactive) | – |
| CCCCNC(=S)NCCCC | -8.91% (inactive) | – |
| CC1=C(CC(=O)O)c2cc(F)ccc2/C1=C\c1ccc(S(C)(=O)=O)cc1 | 5.24% [at 42.5 µM] (inactive) | – |
| CO[Si](C)(C)OC | 0.325% (inactive) | – |
| CC(C)(C)C1CCCCC1=O (stereo not given) | -2.66% (inactive) | – |
| COc1cc(Cl)ccc1Cl | -0.555% (inactive) | – |
| COc1nc(C)nc(NC(=O)NS(=O)(=O)c2ccccc2OCCCl)n1 | 0.218% (inactive) | – |
| CCCCCCCOC(=O)CCC | 0.515% (inactive) | – |
| CCCCC1CCC(=O)O1 (stereo not given) | -1.41% (inactive) | – |
| O=c1[nH]cnc2c1ncn2[C@@H]1O[C@H](CO)[C@@H](O)[C@H]1O | 0.0744% [at 42.5 µM] (inactive) | – |
| CC(=O)OC(C)OC(C)=O | 1.02% (inactive) | – |
| Cc1ccc(C=O)s1 | -2.24% (inactive) | – |
| NS(=O)(=O)c1cc(-c2nn[nH]n2)c(NCc2cccs2)cc1Cl | -8.7% [at 42.5 µM] (inactive) | – |
| CCOc1ccc(OCC)c(Cl)c1 | -0.466% (inactive) | – |
| COc1ccccc1N1CCN(CCCNc2cc(=O)n(C)c(=O)n2C)CC1 | -3.65% [at 42.5 µM] (inactive) | – |
| NCCC(O)(P(=O)(O)O)P(=O)(O)O | -1.58% [at 42.5 µM] (inactive) | – |
| N#CSCC(=O)O | 0.637% [at 42.5 µM] (inactive) | – |
| O=C(CC(=O)C(F)(F)F)c1ccccc1 | – | 55.3 µM (active) |
